From ChEMBL document CHEMBL1961873, “Compounds: GSK PKIS; Assays: Nanosyn kinase panel” (2012)

What was measured:
[1] = molecular target: T1, Tyrosine-protein kinase receptor TYRO3 (Homo sapiens) (UniProt Q06418); details: at 1 µM
T1 sequence (whole entry): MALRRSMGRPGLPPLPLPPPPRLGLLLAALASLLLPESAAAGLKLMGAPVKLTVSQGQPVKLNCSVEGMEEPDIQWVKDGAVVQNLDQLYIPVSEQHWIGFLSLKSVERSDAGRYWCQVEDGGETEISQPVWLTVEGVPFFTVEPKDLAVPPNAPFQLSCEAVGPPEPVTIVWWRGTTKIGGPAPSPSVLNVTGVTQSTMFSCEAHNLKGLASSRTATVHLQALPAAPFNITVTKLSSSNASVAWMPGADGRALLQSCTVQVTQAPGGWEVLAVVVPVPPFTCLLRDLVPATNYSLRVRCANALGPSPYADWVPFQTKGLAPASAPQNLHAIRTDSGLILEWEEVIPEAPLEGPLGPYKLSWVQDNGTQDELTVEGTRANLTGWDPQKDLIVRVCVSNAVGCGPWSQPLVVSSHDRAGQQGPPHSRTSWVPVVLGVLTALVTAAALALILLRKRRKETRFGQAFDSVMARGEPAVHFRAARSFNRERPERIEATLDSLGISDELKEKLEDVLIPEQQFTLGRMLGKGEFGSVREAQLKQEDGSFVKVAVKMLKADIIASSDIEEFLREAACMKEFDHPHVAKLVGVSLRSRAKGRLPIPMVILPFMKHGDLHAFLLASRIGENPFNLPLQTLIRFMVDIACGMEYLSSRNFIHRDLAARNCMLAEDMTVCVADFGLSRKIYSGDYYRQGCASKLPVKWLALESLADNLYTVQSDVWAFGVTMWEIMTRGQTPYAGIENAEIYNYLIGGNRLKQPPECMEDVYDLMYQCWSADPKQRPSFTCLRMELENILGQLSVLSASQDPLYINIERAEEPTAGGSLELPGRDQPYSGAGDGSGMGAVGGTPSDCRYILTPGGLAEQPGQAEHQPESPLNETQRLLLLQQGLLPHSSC

[2] = molecular target: Tyrosine-protein kinase Yes (Homo sapiens) (UniProt P07947); details: at 0.1 µM
[3] = molecular target: Tyrosine-protein kinase Yes (Homo sapiens) (UniProt P07947); details: at 1 µM
[4] = molecular target: T2, Tyrosine-protein kinase ZAP-70 (Homo sapiens) (UniProt P43403); details: at 0.1 µM
T2 sequence (whole entry): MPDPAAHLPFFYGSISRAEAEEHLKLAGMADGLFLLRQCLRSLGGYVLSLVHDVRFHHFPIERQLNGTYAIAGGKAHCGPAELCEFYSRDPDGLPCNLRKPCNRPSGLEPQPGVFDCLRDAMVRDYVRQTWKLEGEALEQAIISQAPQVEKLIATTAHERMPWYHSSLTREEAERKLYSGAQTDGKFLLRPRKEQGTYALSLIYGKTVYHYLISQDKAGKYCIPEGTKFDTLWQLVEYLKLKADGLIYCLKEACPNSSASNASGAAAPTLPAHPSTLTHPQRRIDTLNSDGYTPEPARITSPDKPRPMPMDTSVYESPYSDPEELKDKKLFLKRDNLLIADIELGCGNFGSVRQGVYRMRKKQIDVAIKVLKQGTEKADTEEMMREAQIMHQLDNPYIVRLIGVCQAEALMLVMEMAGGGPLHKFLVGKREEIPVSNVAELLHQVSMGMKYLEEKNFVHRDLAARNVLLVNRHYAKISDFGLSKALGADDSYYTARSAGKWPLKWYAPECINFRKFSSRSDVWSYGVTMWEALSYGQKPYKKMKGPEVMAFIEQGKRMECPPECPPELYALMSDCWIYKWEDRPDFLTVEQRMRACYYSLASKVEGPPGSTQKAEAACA

[5] = molecular target: T2, Tyrosine-protein kinase ZAP-70 (Homo sapiens); details: at 1 µM
[6] = molecular target: Serine/threonine-protein kinase B-raf (Homo sapiens) (UniProt P15056); details: at 0.1 µM
[7] = molecular target: Serine/threonine-protein kinase B-raf (Homo sapiens) (UniProt P15056); details: at 1 µM
[8] = test system: Serine/threonine-protein kinase B-raf (Homo sapiens), P15056 [V600E]; details: at 0.1 µM
[9] = test system: Serine/threonine-protein kinase B-raf (Homo sapiens), P15056 [V600E]; details: at 1 µM
[10] = molecular target: RAF proto-oncogene serine/threonine-protein kinase (Homo sapiens) (UniProt P04049); details: at 0.1 µM
[11] = molecular target: RAF proto-oncogene serine/threonine-protein kinase (Homo sapiens) (UniProt P04049); details: at 1 µM
[12] = molecular target: T3, Interleukin-1 receptor-associated kinase 4 (Homo sapiens) (UniProt Q9NWZ3); details: at 0.1 µM
T3 sequence (whole entry): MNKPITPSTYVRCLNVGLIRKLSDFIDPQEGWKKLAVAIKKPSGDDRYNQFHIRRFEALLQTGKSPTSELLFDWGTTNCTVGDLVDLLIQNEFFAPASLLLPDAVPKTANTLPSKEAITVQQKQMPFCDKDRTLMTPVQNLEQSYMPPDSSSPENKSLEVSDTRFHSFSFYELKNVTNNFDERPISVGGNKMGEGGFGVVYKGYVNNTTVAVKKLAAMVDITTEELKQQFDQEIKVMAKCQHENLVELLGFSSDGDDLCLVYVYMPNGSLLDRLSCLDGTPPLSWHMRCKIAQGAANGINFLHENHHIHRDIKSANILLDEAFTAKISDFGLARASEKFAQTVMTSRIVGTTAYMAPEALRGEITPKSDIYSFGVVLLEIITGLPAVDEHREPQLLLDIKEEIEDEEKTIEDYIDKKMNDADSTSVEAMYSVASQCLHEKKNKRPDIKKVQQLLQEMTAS

[13] = molecular target: T3, Interleukin-1 receptor-associated kinase 4 (Homo sapiens); details: at 1 µM
[14] = molecular target: Leucine-rich repeat serine/threonine-protein kinase 2 (Homo sapiens) (UniProt Q5S007); details: at 0.1 µM
[15] = molecular target: Leucine-rich repeat serine/threonine-protein kinase 2 (Homo sapiens) (UniProt Q5S007); details: at 1 µM
[16] = test system: Leucine-rich repeat serine/threonine-protein kinase 2 (Homo sapiens), Q5S007 [G2019S]; details: at 0.1 µM
[17] = test system: Leucine-rich repeat serine/threonine-protein kinase 2 (Homo sapiens), Q5S007 [G2019S]; details: at 1 µM

Sequence of Leucine-rich repeat serine/threonine-protein kinase 2 (Homo sapiens) (Q5S007 whole entry): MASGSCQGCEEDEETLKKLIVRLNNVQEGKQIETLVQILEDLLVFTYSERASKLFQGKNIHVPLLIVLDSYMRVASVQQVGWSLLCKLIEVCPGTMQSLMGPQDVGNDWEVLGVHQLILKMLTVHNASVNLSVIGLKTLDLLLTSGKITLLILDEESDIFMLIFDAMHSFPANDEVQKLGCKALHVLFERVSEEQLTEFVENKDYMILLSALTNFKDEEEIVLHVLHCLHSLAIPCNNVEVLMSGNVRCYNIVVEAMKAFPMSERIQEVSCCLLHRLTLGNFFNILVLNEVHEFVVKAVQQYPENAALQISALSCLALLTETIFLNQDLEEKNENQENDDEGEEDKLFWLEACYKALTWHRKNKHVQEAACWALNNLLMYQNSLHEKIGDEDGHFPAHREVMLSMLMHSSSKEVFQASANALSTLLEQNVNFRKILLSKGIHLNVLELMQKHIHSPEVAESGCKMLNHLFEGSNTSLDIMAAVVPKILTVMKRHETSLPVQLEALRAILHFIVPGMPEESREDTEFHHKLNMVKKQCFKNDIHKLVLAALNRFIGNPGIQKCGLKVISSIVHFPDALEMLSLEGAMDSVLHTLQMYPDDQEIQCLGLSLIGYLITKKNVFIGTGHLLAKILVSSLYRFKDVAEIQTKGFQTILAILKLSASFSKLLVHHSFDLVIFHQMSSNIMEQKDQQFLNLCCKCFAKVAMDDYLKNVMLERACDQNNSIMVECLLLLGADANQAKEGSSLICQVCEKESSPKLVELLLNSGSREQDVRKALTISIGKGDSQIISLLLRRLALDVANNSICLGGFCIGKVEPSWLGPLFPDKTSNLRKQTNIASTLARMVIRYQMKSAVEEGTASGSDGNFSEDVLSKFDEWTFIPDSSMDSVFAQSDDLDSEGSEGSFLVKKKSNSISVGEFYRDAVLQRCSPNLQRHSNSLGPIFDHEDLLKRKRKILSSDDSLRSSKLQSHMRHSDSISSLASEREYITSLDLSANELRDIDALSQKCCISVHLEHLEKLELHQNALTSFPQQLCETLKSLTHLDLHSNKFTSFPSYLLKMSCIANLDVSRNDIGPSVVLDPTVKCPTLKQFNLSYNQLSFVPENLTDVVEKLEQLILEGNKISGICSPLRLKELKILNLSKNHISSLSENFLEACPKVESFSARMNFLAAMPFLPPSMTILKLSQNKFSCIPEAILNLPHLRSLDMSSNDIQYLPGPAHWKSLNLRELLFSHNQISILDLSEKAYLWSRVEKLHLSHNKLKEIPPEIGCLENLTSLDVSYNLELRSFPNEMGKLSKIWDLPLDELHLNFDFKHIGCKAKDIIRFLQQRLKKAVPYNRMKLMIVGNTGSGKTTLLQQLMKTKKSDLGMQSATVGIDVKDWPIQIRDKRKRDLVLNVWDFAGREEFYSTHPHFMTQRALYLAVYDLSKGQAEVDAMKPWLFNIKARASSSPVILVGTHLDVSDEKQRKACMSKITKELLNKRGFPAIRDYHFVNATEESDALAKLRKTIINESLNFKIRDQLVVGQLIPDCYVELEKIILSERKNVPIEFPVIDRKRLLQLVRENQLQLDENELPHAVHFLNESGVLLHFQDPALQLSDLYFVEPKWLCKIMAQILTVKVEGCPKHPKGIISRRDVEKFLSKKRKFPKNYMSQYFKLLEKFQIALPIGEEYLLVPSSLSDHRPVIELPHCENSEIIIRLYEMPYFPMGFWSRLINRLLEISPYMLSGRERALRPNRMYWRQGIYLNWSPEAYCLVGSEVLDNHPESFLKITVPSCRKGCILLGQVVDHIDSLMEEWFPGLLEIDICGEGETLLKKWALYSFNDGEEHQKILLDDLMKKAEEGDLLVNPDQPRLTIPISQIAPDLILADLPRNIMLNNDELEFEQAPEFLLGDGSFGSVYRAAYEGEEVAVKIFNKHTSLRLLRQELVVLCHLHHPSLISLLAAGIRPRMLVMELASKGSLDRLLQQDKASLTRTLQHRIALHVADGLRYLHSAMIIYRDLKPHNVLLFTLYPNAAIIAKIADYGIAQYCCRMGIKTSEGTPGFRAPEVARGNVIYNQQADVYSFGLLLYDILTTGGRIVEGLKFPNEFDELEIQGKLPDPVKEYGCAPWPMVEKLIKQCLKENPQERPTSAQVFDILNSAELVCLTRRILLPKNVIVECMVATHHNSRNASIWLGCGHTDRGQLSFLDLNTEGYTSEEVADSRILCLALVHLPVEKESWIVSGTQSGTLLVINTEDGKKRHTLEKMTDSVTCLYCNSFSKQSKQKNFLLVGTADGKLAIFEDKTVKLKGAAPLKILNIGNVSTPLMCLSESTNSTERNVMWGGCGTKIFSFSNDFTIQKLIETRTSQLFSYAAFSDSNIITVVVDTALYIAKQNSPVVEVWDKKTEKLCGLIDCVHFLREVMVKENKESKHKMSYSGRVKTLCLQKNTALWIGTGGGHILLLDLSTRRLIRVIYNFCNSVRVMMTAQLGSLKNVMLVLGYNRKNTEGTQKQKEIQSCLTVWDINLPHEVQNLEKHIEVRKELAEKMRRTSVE
Sequence of Serine/threonine-protein kinase B-raf (Homo sapiens), P15056 [V600E] (P15056 whole entry V600E): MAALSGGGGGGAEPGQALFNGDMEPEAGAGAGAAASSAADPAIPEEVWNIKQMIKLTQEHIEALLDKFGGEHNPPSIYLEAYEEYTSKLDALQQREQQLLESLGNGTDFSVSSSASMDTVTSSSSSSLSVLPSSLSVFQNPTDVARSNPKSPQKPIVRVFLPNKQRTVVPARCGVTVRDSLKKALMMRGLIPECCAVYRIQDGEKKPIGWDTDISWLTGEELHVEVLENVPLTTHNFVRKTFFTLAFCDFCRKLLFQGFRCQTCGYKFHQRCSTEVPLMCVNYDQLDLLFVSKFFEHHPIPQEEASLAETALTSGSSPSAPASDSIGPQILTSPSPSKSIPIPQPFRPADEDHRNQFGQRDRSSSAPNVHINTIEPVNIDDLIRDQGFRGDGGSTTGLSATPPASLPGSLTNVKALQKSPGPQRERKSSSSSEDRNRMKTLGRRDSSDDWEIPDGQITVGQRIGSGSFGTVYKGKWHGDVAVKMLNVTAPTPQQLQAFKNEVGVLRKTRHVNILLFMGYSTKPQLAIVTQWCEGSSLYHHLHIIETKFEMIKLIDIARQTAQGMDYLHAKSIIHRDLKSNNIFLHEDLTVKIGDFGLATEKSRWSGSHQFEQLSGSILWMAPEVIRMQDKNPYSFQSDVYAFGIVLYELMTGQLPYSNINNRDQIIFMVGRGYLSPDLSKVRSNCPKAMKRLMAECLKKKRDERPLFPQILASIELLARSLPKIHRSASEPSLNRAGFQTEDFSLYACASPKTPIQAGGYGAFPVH
Sequence of RAF proto-oncogene serine/threonine-protein kinase (Homo sapiens) (P04049 whole entry): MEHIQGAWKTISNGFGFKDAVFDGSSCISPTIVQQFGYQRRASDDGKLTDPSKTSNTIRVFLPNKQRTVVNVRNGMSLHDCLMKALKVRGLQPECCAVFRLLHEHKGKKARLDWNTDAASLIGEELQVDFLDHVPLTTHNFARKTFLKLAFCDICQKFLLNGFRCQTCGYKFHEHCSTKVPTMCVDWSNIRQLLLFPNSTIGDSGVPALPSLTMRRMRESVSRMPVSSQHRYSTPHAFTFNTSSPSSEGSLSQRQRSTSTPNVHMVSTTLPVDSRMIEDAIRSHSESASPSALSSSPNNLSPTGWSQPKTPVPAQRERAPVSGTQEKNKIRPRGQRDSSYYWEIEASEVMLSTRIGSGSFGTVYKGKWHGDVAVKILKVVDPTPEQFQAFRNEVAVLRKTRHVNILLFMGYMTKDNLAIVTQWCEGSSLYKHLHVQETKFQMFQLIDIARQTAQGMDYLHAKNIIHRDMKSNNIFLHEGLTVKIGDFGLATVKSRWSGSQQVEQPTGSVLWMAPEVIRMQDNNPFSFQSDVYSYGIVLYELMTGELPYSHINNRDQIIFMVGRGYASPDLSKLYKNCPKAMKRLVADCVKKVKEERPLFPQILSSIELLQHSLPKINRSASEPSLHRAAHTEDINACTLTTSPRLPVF
Sequence of Tyrosine-protein kinase Yes (Homo sapiens) (P07947 2-543 limits assumed): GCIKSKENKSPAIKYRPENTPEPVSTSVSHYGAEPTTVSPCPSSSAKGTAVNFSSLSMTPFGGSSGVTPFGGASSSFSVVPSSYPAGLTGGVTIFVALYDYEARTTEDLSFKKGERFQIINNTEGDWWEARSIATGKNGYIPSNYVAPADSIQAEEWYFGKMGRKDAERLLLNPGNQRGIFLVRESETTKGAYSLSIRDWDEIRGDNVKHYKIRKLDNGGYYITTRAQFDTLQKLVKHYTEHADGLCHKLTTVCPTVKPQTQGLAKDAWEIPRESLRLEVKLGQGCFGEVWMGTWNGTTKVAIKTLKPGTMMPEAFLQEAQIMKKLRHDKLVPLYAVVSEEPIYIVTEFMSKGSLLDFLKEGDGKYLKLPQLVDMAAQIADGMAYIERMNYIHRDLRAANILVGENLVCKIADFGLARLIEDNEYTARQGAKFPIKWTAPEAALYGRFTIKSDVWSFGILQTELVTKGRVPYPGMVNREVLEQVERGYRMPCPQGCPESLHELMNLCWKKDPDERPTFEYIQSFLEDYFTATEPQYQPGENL
Sequence of Serine/threonine-protein kinase B-raf (Homo sapiens) (P15056 whole entry): as the sequence (P15056 whole entry V600E) above, with E600V counted along it
Sequence of Leucine-rich repeat serine/threonine-protein kinase 2 (Homo sapiens), Q5S007 [G2019S] (Q5S007 whole entry G2019S): as the sequence (Q5S007 whole entry) above, with G2019S counted along it

SMILES	inhibition [1] [%]	inhibition [2] [%]	inhibition [3] [%]	inhibition [4] [%]	inhibition [5] [%]	inhibition [6] [%]	inhibition [7] [%]	inhibition [8] [%]	inhibition [9] [%]	inhibition [10] [%]	inhibition [11] [%]	inhibition [12] [%]	inhibition [13] [%]	inhibition [14] [%]	inhibition [15] [%]	inhibition [16] [%]	inhibition [17] [%]
Nc1ncc(-c2cccc(S(N)(=O)=O)c2)c2scc(-c3ccc(F)c(Cl)c3)c12	25.1	11.5	56.4	1.28	2.18	6.39	15.3	5.84	10.1	-0.36	-4.88	1.66	2.08	10.2	45.8	11.7	51.2
CCn1c(-c2nonc2N)nc2c(C#CC(C)(C)O)ncc(OC3CCNCC3)c21	2.44	1.38	5.89	0.49	1.77	3.57	6.35	4.12	3.02	8.75	1.95	2.02	1.93	0.26	6.79	3.92	12
Fc1ccc(-c2nn3ncccc3c2-c2ccnc(Nc3ccc4c(c3)OCCO4)n2)cc1	24.8	86.3	96.6	3.1	3.06	11.6	25.9	11.6	21.5	0.23	-0.33	2.79	2.18	3.63	7.64	2.59	6.75
COc1cc2c(cc1Nc1nc(Nc3ccsc3C(N)=O)c3cc[nH]c3n1)N(C(=O)CN(C)C)CCC2(C)C	18.6	2.57	0.61	2.36	14.9	6.5	14.9	7.15	14	1.55	-0.27	-1.47	2.28	90.7	98	85.4	93.9
CN1CCC(n2cnc(-c3ccc(F)cc3)c2-c2ccnc(Nc3ccccc3)n2)CC1	2.25	8.83	42.3	1.81	–	3.78	4.47	3.27	6.57	-3.04	-0.18	1.95	1.28	1.16	3.05	1.22	5.12
CS(=O)(=O)CCNCc1ccc(-c2ccc3ncnc(Nc4ccc(OCc5ccccc5)c(C(F)(F)F)c4)c3c2)o1	6.25	2.85	7.92	0.47	2.41	5.9	4.19	3.97	3	1.81	0.04	0.72	1.09	2.22	4.18	4.54	5.03
COc1ccc(-c2nn3ncccc3c2-c2ccnc(Nc3ccc4c(c3)OCCO4)n2)cc1	9.92	79.3	95.8	–	-0.83	2.67	5.07	1.25	4.88	-0.5	-7.5	-0.42	-0.94	7.1	11.4	6.14	10.2
[O-][S+]1CCN(Cc2ccc(-c3ccc4ncnc(Nc5ccc(OCc6cccc(F)c6)c(Cl)c5)c4c3)o2)CC1	18.8	6.03	21.1	0.38	3.57	6.54	8.02	5.36	5.17	-0.6	-3.13	1.66	1.66	3.74	3.96	6.35	11.4
COC(=O)Nc1nc2ccc(Oc3ccc(NC(=O)Nc4cccc(Cl)c4)cc3)cc2[nH]1	11	0.67	2.42	0.78	2.42	6.07	17.1	6.79	15.1	-4.01	5.38	-0.12	0.32	6.71	14.1	5	6.86
Nc1nc(-c2ccc(F)cc2)c(-c2ccc3ncccc3n2)s1	2.87	6.52	37.8	1.91	1.99	6.57	7.72	6.41	7.92	0.53	-6.29	3.41	2.12	1.84	6.21	4.54	10.2
CCCN(CCS(C)(=O)=O)Cc1ccc(-c2ccc3ncnc(Nc4ccc(OCc5cccc(F)c5)c(Cl)c4)c3c2)o1	1.99	1.86	8.75	–	1.73	3.07	3.72	3.15	3.85	1.57	-0.27	-3.12	0.98	3.72	4.95	4.3	6.74
CCn1c(-c2nonc2N)nc2cnc(Oc3cccc(NC(=O)c4ccc(N(C)C)cc4)c3)cc21	0.87	0.93	2.45	1.81	2.72	1.95	5.71	2.62	6.32	0.85	-4.15	0.85	0.95	2.37	6.56	5.49	27.4
Cc1ccc(O)cc1Nc1ccnc2cc(-c3ccccn3)ccc12	13.9	58.2	90.7	0.52	4.03	9.05	12.1	8.35	9.49	-1.1	–	-3.41	2.33	5.01	11.4	7.5	31.1
CCCN1CCC(c2ccc(Nc3nc(Nc4cc(F)ccc4C(N)=O)c4cc[nH]c4n3)c(OC)c2)CC1	18.4	5.76	19.3	–	29.3	9.61	37.6	10.1	37.4	7.25	17.1	3.12	3.69	85.5	89.7	79.9	64.4
Fc1ccc(-c2cc(-c3c[nH]nc3-c3ccccn3)ccn2)cc1	5.06	5.64	9.04	2.71	2.35	6.7	8.05	9.04	6.61	0.68	-1.83	2.71	1.76	2.24	5.28	3.03	4.92
